This is part of a sample that, as a whole, favours compounds with a hit. Of some 83,000 tested, about 20% had one in any assay.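 Method: cells in 96-well plates; compound added at one concentration; 48 h incubation; percent growth measured; values under 10 scored active.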 Active and inactive are the calls of the source.
What was measured:
Experiment in all cases: NCI-60 one-dose screen, 48 h (100 = growth as untreated, 0 = no growth, -100 = all killed)
SK-MEL-2 melanoma = details: 10 µM unless noted
EKVX NSCLC = details: 10 µM unless noted
SN12C renal = details: 10 µM unless noted
UO-31 renal = details: 10 µM unless noted
TK-10 renal = details: 10 µM unless noted
ACHN renal = details: 10 µM unless noted
CAKI-1 renal = details: 10 µM unless noted
CCRF-CEM leukemia = details: 10 µM unless noted
MOLT-4 leukemia = details: 10 µM unless noted
SR leukemia = details: 10 µM unless noted
RPMI-8226 leukemia = details: 10 µM unless noted
OVCAR-8 ovarian = details: 10 µM unless noted
OVCAR-5 ovarian = details: 10 µM unless noted
SK-OV-3 ovarian = details: 10 µM unless noted
IGROV1 ovarian = details: 10 µM unless noted
OVCAR-3 ovarian = details: 10 µM unless noted
HS 578T breast = details: 10 µM unless noted
NCI/ADR-RES ovarian = details: 10 µM unless noted
A498 renal = details: 10 µM unless noted
OVCAR-4 ovarian = details: 10 µM

Measured: growth

O=[N+]([O-])c1ccc(O)c(-c2nc3ccccc3s2)c1
inactive: SK-MEL-2 melanoma 99% | EKVX NSCLC 83.6% | SN12C renal 64.9% | UO-31 renal 43.5% | TK-10 renal 82.4% | ACHN renal 85.6% | CAKI-1 renal 73% | CCRF-CEM leukemia 77.3% | MOLT-4 leukemia 65.3% | SR leukemia 84.5% | RPMI-8226 leukemia 51.1% | OVCAR-8 ovarian 92% | OVCAR-5 ovarian 112% | SK-OV-3 ovarian 81.2% | IGROV1 ovarian 70% | OVCAR-3 ovarian 47.9% | HS 578T breast 67.3% | NCI/ADR-RES ovarian 82.8%

Ic1ccc2[nH]cc(SSc3c[nH]c4ccc(I)cc34)c2c1
inactive: SK-MEL-2 melanoma 74% | EKVX NSCLC 23.5% | SN12C renal 42.1% | UO-31 renal 36.6% | ACHN renal 16.5% | A498 renal 40.7% | MOLT-4 leukemia 13.2% | SR leukemia 13.8% | OVCAR-8 ovarian 32.6% | OVCAR-5 ovarian 42.7% | OVCAR-4 ovarian 25.3% | HS 578T breast 65.7%
active: TK-10 renal -13.3% | CAKI-1 renal -6.92% | RPMI-8226 leukemia 3.93% | SK-OV-3 ovarian -20.1% | OVCAR-3 ovarian -9.35% | NCI/ADR-RES ovarian 7.06%

COc1c(B(O)O)cccc1-c1nc2ccc3[nH]ncc3c2c2c1CCC2
inactive: SK-MEL-2 melanoma 58.2% | EKVX NSCLC 47.9% | SN12C renal 74.3% | UO-31 renal 23.5% | TK-10 renal 36.4% | ACHN renal 36.4% | CAKI-1 renal 16.6% | A498 renal 34.7% | MOLT-4 leukemia 61.6% | SR leukemia 67.8% | RPMI-8226 leukemia 60.1% | OVCAR-8 ovarian 61.2% | OVCAR-5 ovarian 89.9% | OVCAR-4 ovarian 80.7% | IGROV1 ovarian 42% | OVCAR-3 ovarian 89.8% | HS 578T breast 17.7% | NCI/ADR-RES ovarian 81.4%

Cc1ccc2c(c1)C(C)Cc1c(Cl)ncnc1N2C (stereo unspecified)
inactive: EKVX NSCLC 22.2% | SN12C renal 32.8% | UO-31 renal 18% | TK-10 renal 18.3% | ACHN renal 32% | CAKI-1 renal 31% | CCRF-CEM leukemia 49.7% | MOLT-4 leukemia 13.6% | SR leukemia 22.6% | RPMI-8226 leukemia 28.2% | OVCAR-8 ovarian 11.9% | OVCAR-5 ovarian 40.4% | OVCAR-4 ovarian 19.5% | SK-OV-3 ovarian 15.7% | IGROV1 ovarian 61% | HS 578T breast 32.7% | NCI/ADR-RES ovarian 10.7%
active: SK-MEL-2 melanoma -21.4% | OVCAR-3 ovarian 6.8%

C=C(C)[C@@H]1CC[C@]2(COC(=O)c3ccccc3C(=O)O)CC[C@]3(C)[C@H](CC[C@@H]4[C@@]5(C)CC[C@H](OC(=O)c6ccccc6C(=O)O)C(C)(C)[C@@H]5CC[C@]43C)[C@@H]12
active: ACHN renal -55.6% [100 µM] | OVCAR-3 ovarian 2% [100 µM] | HS 578T breast -3.77% [100 µM]
inactive: SK-MEL-2 melanoma 23.8% [100 µM] | EKVX NSCLC 39.5% [100 µM] | SN12C renal 27.8% [100 µM] | UO-31 renal 27.7% [100 µM] | TK-10 renal 21.8% [100 µM] | CAKI-1 renal 10.7% [100 µM] | CCRF-CEM leukemia 46.4% [100 µM] | MOLT-4 leukemia 39.9% [100 µM] | SR leukemia 63.8% [100 µM] | RPMI-8226 leukemia 28.4% [100 µM] | OVCAR-8 ovarian 46.7% [100 µM] | OVCAR-5 ovarian 105% [100 µM] | SK-OV-3 ovarian 47.9% [100 µM] | IGROV1 ovarian 31% [100 µM] | NCI/ADR-RES ovarian 23.1% [100 µM]

O=C1CC(c2ccccc2)Cc2nc3ccc(Cl)cc3cc21 (stereo unspecified)
inactive: SK-MEL-2 melanoma 57.1% | EKVX NSCLC 30.2% | SN12C renal 28.3% | UO-31 renal 35% | TK-10 renal 71.2% | ACHN renal 30.8% | CAKI-1 renal 29.2% | CCRF-CEM leukemia 10.4% | MOLT-4 leukemia 11.6% | SR leukemia 13% | RPMI-8226 leukemia 29.7% | OVCAR-8 ovarian 22.4% | OVCAR-5 ovarian 26.4% | OVCAR-4 ovarian 48.7% | SK-OV-3 ovarian 47.2% | IGROV1 ovarian 16.5%
active: OVCAR-3 ovarian -29.1% | NCI/ADR-RES ovarian 7.96%

CCCCOC(=O)c1cccc([N+](=O)[O-])c1
inactive: SK-MEL-2 melanoma 113% | EKVX NSCLC 93.4% | SN12C renal 108% | UO-31 renal 94.7% | TK-10 renal 111% | ACHN renal 112% | CAKI-1 renal 105% | MOLT-4 leukemia 122% | SR leukemia 132% | RPMI-8226 leukemia 90.2% | OVCAR-8 ovarian 100% | OVCAR-5 ovarian 97.9% | OVCAR-4 ovarian 113% | SK-OV-3 ovarian 109% | OVCAR-3 ovarian 114% | HS 578T breast 114% | NCI/ADR-RES ovarian 107%
active: CCRF-CEM leukemia 1.56%

CC1(C)CC[C@]23CC[C@]4(C)[C@H](CC[C@@H]5[C@@]6(C)C/C(=C/c7cccnc7)C(=O)C(C)(C)[C@@H]6CC[C@]54C)[C@H]2[C@H]1OC3=O
inactive: SK-MEL-2 melanoma 27.6% [100 µM] | EKVX NSCLC 74.7% [100 µM] | SN12C renal 41.5% [100 µM] | UO-31 renal 34.8% [100 µM] | TK-10 renal 55% [100 µM] | ACHN renal 36.9% [100 µM] | CAKI-1 renal 40.6% [100 µM] | CCRF-CEM leukemia 19.3% [100 µM] | MOLT-4 leukemia 19.4% [100 µM] | SR leukemia 42.4% [100 µM] | RPMI-8226 leukemia 11.3% [100 µM] | OVCAR-8 ovarian 42.4% [100 µM] | OVCAR-5 ovarian 79.7% [100 µM] | SK-OV-3 ovarian 64.6% [100 µM] | IGROV1 ovarian 66.8% [100 µM] | OVCAR-3 ovarian 49.3% [100 µM] | HS 578T breast 54.6% [100 µM] | NCI/ADR-RES ovarian 50.1% [100 µM]

CCCSc1nc(N)nc2nc[nH]c12
inactive: SK-MEL-2 melanoma 106% | EKVX NSCLC 106% | SN12C renal 98.3% | UO-31 renal 93.5% | TK-10 renal 154% | ACHN renal 96.4% | CAKI-1 renal 128% | CCRF-CEM leukemia 115% | MOLT-4 leukemia 121% | SR leukemia 107% | RPMI-8226 leukemia 101% | OVCAR-8 ovarian 99.8% | OVCAR-5 ovarian 108% | OVCAR-4 ovarian 114% | IGROV1 ovarian 80.8% | OVCAR-3 ovarian 103% | HS 578T breast 135% | NCI/ADR-RES ovarian 108%

COC(=O)c1cc(O)c2c(c1C(=O)OC)C[C@H]1[C@@H]3CC=C4C[C@@H](O)CC[C@]4(C)[C@H]3CC[C@]21C
inactive: SK-MEL-2 melanoma 78.7% | EKVX NSCLC 55% | SN12C renal 71.3% | UO-31 renal 39.9% | TK-10 renal 55% | ACHN renal 39.9% | CAKI-1 renal 26.2% | CCRF-CEM leukemia 37.8% | MOLT-4 leukemia 35.6% | SR leukemia 31.5% | RPMI-8226 leukemia 16.6% | OVCAR-8 ovarian 63.9% | OVCAR-5 ovarian 61.4% | SK-OV-3 ovarian 83.7% | IGROV1 ovarian 72.8% | OVCAR-3 ovarian 33.2% | HS 578T breast 31.5% | NCI/ADR-RES ovarian 44.2%

Reference: PubChem BioAssay (NCI)
